From the supplement of paper PMC13380429

Assays:
[1] = test system: Vero E6 infected with SARS-CoV-2; assay: morphology score (similarity to uninfected cells); higher = more like uninfected cells; conditions: 24 h
[2] = test system: Vero E6 infected with SARS-CoV-2; assay: SARS-CoV-2 infection rate relative to infected DMSO; higher = more infection, active = 60 or less; conditions: 24 h

Compound | morphology score [1] | SARS-CoV-2 infection rate [2]
O=C(N[C@H]1CN2CCC1CC2)c1ccc2c(c1)OCCO2 (10 µM) | -0.0253 | 100% (inactive)
C[N+]1(C)[C@@H]2C[C@@H](OC(=O)[C@H](CO)c3ccccc3)C[C@H]1[C@@H]1O[C@@H]12 [methscopolamine] (10 µM) | -0.0273 | 96% (inactive)
Cc1nc(C)c(-c2ccc(C3CCC(CC(=O)O)CC3)cc2)nc1C(N)=O (stereo not given) (10 µM) | 0.134 | 89.5% (inactive)
Cc1cc(NC(=O)NCCN2CCC(O)(Cc3ccccc3)CC2)c2ccccc2n1 [palosuran] (10 µM) | -0.00351 | 112% (inactive)
CS(=O)(=O)c1ccc([C@@H](CC2CCCC2)C(=O)Nc2nccs2)cc1 (10 µM) | 0.0357 | 104% (inactive)
OC[C@@H](O)[C@@H](O[C@@H]1O[C@H](CO)[C@H](O)[C@H](O)[C@H]1O)[C@H](O)[C@@H](O)CO (10 µM) | -0.0894 | 111% (inactive)
COC(=O)[C@H]1[C@H]2C[C@@H]3c4[nH]c5cc(OC)ccc5c4CCN3C[C@H]2C[C@@H](OC(=O)c2cc(OC)c(OC)c(OC)c2)[C@@H]1OC [reserpine] (10 µM) | 0.127 | 110% (inactive)
CO/N=C(\C(=O)N[C@@H]1C(=O)N2C(C(=O)OCOC(=O)C(C)(C)C)=C(/C=C\c3scnc3C)CS[C@H]12)c1csc(N)n1 [cefditoren-pivoxil] (10 µM) | 0.149 | 99.5% (inactive)
CNCCCOc1cc(F)c(-c2c(Cl)nc3ncnn3c2N[C@@H](C)C(F)(F)F)c(F)c1 [cevipabulin] (10 µM) | -0.0738 | 92% (inactive)
Cn1c2c(c3ccccc31)CCNCC2 (10 µM) | 0.0193 | 103% (inactive)
N#Cc1c(N)nc(SCc2csc(-c3ccc(Cl)cc3)n2)c(C#N)c1-c1ccc(OCCO)cc1 [capadenoson] (10 µM) | -0.145 | 115% (inactive)
CC[C@H]1OC(=O)[C@H](C)[C@@H](O[C@H]2C[C@@](C)(OC)[C@@H](O)[C@H](C)O2)[C@H](C)[C@@H](O[C@@H]2O[C@H](C)C[C@H](N(C)C)[C@H]2O)[C@](C)(OC)C[C@@H](C)C(=O)[C@H](C)[C@@H](O)[C@]1(C)O [clarithromycin] (10 µM) | -0.0778 | 109% (inactive)
N[C@@H](CC(=O)N1CCn2c(nnc2C(F)(F)F)C1)Cc1cc(F)c(F)cc1F [sitagliptin] (10 µM) | 0.0472 | 98% (inactive)
C/C1=C/C[C@@H](/C(C)=C/c2csc(C)n2)OC(=O)C[C@H](O)C(C)(C)C(=O)[C@H](C)[C@@H](O)[C@@H](C)CCC1 [epothilone-D] (0.833333 µM) | -0.105 | 107% (inactive)
CC(C)[C@H](N)C(=O)OCCOCn1cnc2c(=O)nc(N)[nH]c21 [valaciclovir] (10 µM) | -0.0293 | 116% (inactive)
CC(Cc1ccccc1)(NC(=O)CN)c1ccccc1 (stereo not given) [remacemide] (10 µM) | -0.124 | 113% (inactive)
CCOC(=O)[C@@H](N)CCC(=O)N[C@@H](CSCc1ccccc1)C(=O)N[C@@H](C(=O)OCC)c1ccccc1 [ezatiostat] (10 µM) | 0.202 | 78.5% (inactive)
CC1(C)CC[C@]2(C(=O)O)CC[C@]3(C)[C@H](C(=O)C=C4[C@@]5(C)C=C(C#N)C(=O)C(C)(C)[C@@H]5CC[C@]43C)[C@@H]2C1 [bardoxolone] (0.833333 µM) | 0.164 | 104% (inactive)
c1ccc(-c2ccc(CNc3nc(-c4ccccn4)nnc3-c3ccccc3)cc2)cc1 (10 µM) | -0.0584 | 114% (inactive)
On1ncc(C2CCNCC2)c1-c1cccc(-c2ccccc2)c1 (10 µM) | 0.0231 | 108% (inactive)
O=C1C=CC[C@@H]2[C@H]3CCCN4CCC[C@@H](CN12)[C@@H]34 [sophocarpine] (10 µM) | -0.0321 | 112% (inactive)
COc1ccc(-c2cc(=O)c3c(OC)c(OC)c(OC)c(OC)c3o2)cc1 [tangeritin] (10 µM) | 0.00246 | 105% (inactive)
Cn1c(=O)cnn(CCCCN2CCN(c3ncccn3)CC2)c1=O (10 µM) | -0.0383 | 115% (inactive)
CC(=O)Oc1ccccc1C(=O)O [aspirin] (10 µM) | -0.027 | 98% (inactive)
NCC1OC(C23CC4CC(CC(C4)C2)C3)Cc2c1ccc(O)c2O (stereo not given) (0.833333 µM) | -0.0685 | 115% (inactive)
